Consider one compound from ChEMBL document CHEMBL4513143, “CO-ADD screening of University of Natural Resources and Life (Austria) compounds”.

For one assay, the system named is Staphylococcus aureus. Conditions: Concentration 32 ug.mL-1; ASSAY_TEST Inhibition of Bacterial Growth; detection method Absorption (OD600); MEDIA CAMHB; plate type 384well; NBS; CORNING #3640; time 18 hr.
In another assay the test system is Escherichia coli. Conditions: Concentration 32 ug.mL-1; ASSAY_TEST Inhibition of Bacterial Growth; detection method Absorption (OD600); MEDIA CAMHB; plate type 384well; NBS; CORNING #3640; time 18 hr.

Potency and affinity values are given separately.

What is called Inhibition is the percentage by which the read-out fell short of the control. A high value points to strong suppression. For the compound `[N-]=[N+]=NC[C@H]1OC(O)[C@@H](O)[C@@H]1O` (some centres not stated), the results for the Inhibition in the assay on Staphylococcus aureus and in the assay on Escherichia coli were 29.31% and 18.39%, respectively.
